ChEMBL document CHEMBL3988442, “University of Dundee, Small-Polar-MMV Screening Library” (2021)
Out of some 48,000 compounds screened, about 13,000 (27%) showed an effect of 50% or more. This is one part of the list.

system: Wolbachia pipientis; test: Anti-Wolbachia Cell-Based Screen; format: functional; parameters: scale not given: in the data most compounds retested in dose-response had high values; conditions: 5 µM

Going from `CCCN(CCC)C(=O)c1sc(C)nc1C` to `CCN(CC)CCn1ccnc1-c1cccc(O)c1`, the “Percent Effect” value rises from -0.04444% to 9.33%.

Going from `CCc1nnc2n1CCN(CC(=O)Nc1cc(C(C)(C)C)nn1C)C2` to `CC(C)(C)NC(=O)CN1CCCN(Cc2ccc(C#N)cc2)CC1`, the “Percent Effect” value rises from -9.721% to 13.98%.

First: CC(C)(C)OCCN(Cc1cccc(O)c1)C1CCC(O)CC1 (stereo unspecified)
Second: CS(=O)(=O)NCC(=O)NC(Cc1ccccc1)C1CCCC1 (stereo unspecified)
The “Percent Effect” value of the first is higher: -0.1894% for the first, -11.78% for the second.

Going from `Cc1nc(C2CCCN2Cc2cc(Cl)c3c(c2)OCCO3)no1` (stereo unspecified) to `Cc1nc(C2CCCN2Cc2ccc(S(=O)(=O)N(C)C)o2)no1` (stereo unspecified), the “Percent Effect” value rises from -1.319% to 115.8%.

Going from `Cc1cc(C2CCCN2Cc2ccc(S(=O)(=O)N(C)C)o2)on1` (stereo unspecified) to `CCN(C(=O)CN1CCCC1c1cc(C)no1)c1ccccc1C` (stereo unspecified), the “Percent Effect” value falls from 125.1% to -1.91%.

Compared with `Cc1cc(C2CCCN2Cc2nnc(-c3ccco3)o2)on1` (stereo unspecified), `Cc1nc(C2CCCN2CCCS(=O)(=O)N(C)C)no1` (stereo unspecified) is lower in “Percent Effect” value: 10.62% for the first, -21.09% for the second.

Going from `CNC(=O)CCCNCc1c(C(C)C)nn(C)c1N(C)C` to `CC(C)CNC(=O)CN(C)S(C)(=O)=O`, the “Percent Effect” value rises from -0.6366% to 111.5%.

First: O=C1CC(c2ccncc2)c2c(c(C(=O)O)cn2-c2ccc(F)cc2)N1 (stereo unspecified)
Second: Cc1ccc(S(=O)(=O)NC(=O)C2(c3ccc(F)cc3)CCC2)c(C)c1
The “Percent Effect” value of the first is lower: 5.752% for the first, 80.83% for the second.

Going from `CS(=O)(=O)NCCNC(=O)C1(c2ccc(F)cc2)CC1` to `CC(C)c1ccc(C2(C(=O)NCCS(N)(=O)=O)CCC2)cc1`, the “Percent Effect” value falls from 10.89% to -17.74%.

Compared with `Cc1cccc(C2(C(=O)NS(=O)(=O)c3cnn(C)c3)CCCC2)c1`, `Cn1cc(S(=O)(=O)NC(=O)C2(c3ccccc3)CCC2)cn1` is higher in “Percent Effect” value: -9.611% for the first, -6.386% for the second.

First: Cc1ccccc1S(=O)(=O)NC(=O)C1(c2cccc(Cl)c2)CC1
Second: Cc1ccccc1S(=O)(=O)NC(=O)C1(c2ccccc2)CCC1
The “Percent Effect” value of the first is lower: 3.29% for the first, 93.86% for the second.

Compared with `Cc1ccc(S(=O)(=O)NC(=O)c2cccc3c2OCCO3)c(C)c1`, `O=C(NS(=O)(=O)c1ccc2c(c1)OCCO2)c1ccc(Br)cc1F` is higher in “Percent Effect” value: -13.25% for the first, -2.402% for the second.

Going from `Cc1ccc(S(=O)(=O)NC(=O)C2(c3ccccc3)CCC2)c(C)c1` to `Cc1ccc(S(=O)(=O)NC(=O)COc2cccc(C#N)c2)c(C)c1`, the “Percent Effect” value falls from 104.1% to 41.14%.

Going from `CNc1ncc(CN(C)c2nccc(CCC(F)(F)F)n2)cn1` to `CCN(Cc1ccco1)C(=O)Nc1cc(C(F)(F)F)c[nH]c1=O`, the “Percent Effect” value rises from -7.876% to 8.276%.

Going from `CS(=O)(=O)Nc1cccc(CNC(=O)CCC(=O)c2cccs2)c1` to `CN(CC(=O)NCc1cc2ccccc2o1)S(C)(=O)=O`, the “Percent Effect” value rises from 1.298% to 6.61%.

Going from `CC(=O)NC1CCN(c2nc(N(C)C)nc3c2CCN(C(C)=O)C3)CC1` to `CN(C)c1nc2c(c(N(C)C)n1)CCN(C(=O)CN1CCC(O)CC1)C2`, the “Percent Effect” value falls from 3.638% to -41.67%.

First: CCC(=O)N1CCCCC1c1nc(O)c2c(n1)CN(C(=O)C1CC1)CC2 (stereo unspecified)
Second: CCC(=O)N1CCc2c(O)nc(C3CCCCN3C(=O)C3CC3)nc2C1 (stereo unspecified)
The “Percent Effect” value of the first is higher: 109.8% for the first, 88.1% for the second.

Going from `CC1CCCCN1C(=O)c1nc2c(n1C(C)C)CCN(C(=O)C1CC1)C2` (stereo unspecified) to `CC(C)N1CCC(C(=O)N2CCc3c(nc(CC4CC4)[nH]c3=O)C2)CC1`, the “Percent Effect” value rises from -21.18% to -3.187%.

First: CCC(=O)N1CCCCC1c1nc(O)c2c(n1)CN(C(C)=O)CC2 (stereo unspecified)
Second: CC(CC(=O)Nc1ncn(CC(=O)N2CCCCCC2)n1)C1CC1 (stereo unspecified)
The “Percent Effect” value of the first is higher: 111% for the first, 14.79% for the second.

Going from `CC(C)c1noc(CS(=O)(=O)CC(=O)NCc2cccs2)n1` to `CC(C)CNC(=O)CN(Cc1ccc(F)cc1)S(C)(=O)=O`, the “Percent Effect” value rises from -1.009% to 96.65%.

First: CC(C)(O)CCc1cccc(C(=O)N[C@H](C(N)=O)c2ccccc2)c1
Second: CC(NCCc1nccn1Cc1ccccc1)c1cccs1 (stereo unspecified)
The “Percent Effect” value of the first is lower: -7.223% for the first, 7.205% for the second.

Going from `Cc1cccc2c1nc(COCC(=O)O)n2-c1ccsc1` to `COc1nn(C)cc1C(=O)NCC(OC)c1ccccc1C` (stereo unspecified), the “Percent Effect” value falls from 2.323% to 0.6487%.

First: CCNC(=O)N1CCCCC1CCNS(C)(=O)=O (stereo unspecified)
Second: Cc1ccc(CNC(=O)N2CCCCC2CCNS(C)(=O)=O)cc1 (stereo unspecified)
The “Percent Effect” value of the first is higher: -13.96% for the first, -22.58% for the second.

First: CC(CC(=O)NCCNS(C)(=O)=O)C1CCCCC1 (stereo unspecified)
Second: CC(CC(=O)NCCS(N)(=O)=O)C1CCCCC1 (stereo unspecified)
The “Percent Effect” value of the first is higher: 132.7% for the first, 93.71% for the second.

First: NS(=O)(=O)CCNC(=O)CCc1cc(Br)cs1
Second: CC(C)CNC(=O)CN(CC(=O)NCC(C)C)S(C)(=O)=O
The “Percent Effect” value of the first is lower: 1.171% for the first, 89.59% for the second.

First: CC(CC(=O)NS(C)(=O)=O)C1CCCCC1 (stereo unspecified)
Second: CC(NC(=O)CN(C)S(C)(=O)=O)c1ccc(F)cc1 (stereo unspecified)
The “Percent Effect” value of the first is higher: 81.01% for the first, -21.23% for the second.

First: CCS(=O)(=O)N1Cc2ccnn2CC(c2nc(C)no2)C1 (stereo unspecified)
Second: Cc1oc(C)c(C(=O)NS(=O)(=O)c2ccc3c(c2)OCCCO3)c1C
The “Percent Effect” value of the first is lower: -5.084% for the first, 0.6682% for the second.

First: CCCC(=O)N(CC)C(c1cccnc1)c1ccc2c(c1)CCO2 (stereo unspecified)
Second: Cc1oc(C)c(C(=O)NS(=O)(=O)c2ccc3c(c2)OCCO3)c1Br
The “Percent Effect” value of the first is lower: -14.24% for the first, 78.36% for the second.

First: Cc1cc(C(N)=O)ccc1NC(=O)N1CCN(c2cccs2)CC1
Second: O=C(C1CC1)N1CCN(c2ccc(-n3cncn3)nn2)CC1
The “Percent Effect” value of the first is lower: 1.471% for the first, 7.785% for the second.

First: CC(C)NC(=O)[C@@H]1C[C@H](N)CN1C(=O)c1cc2ccccc2[nH]c1=O
Second: CN(Cc1ccccn1)c1nccc(N2CCN[C@H]3CS(=O)(=O)C[C@H]32)n1
The “Percent Effect” value of the first is lower: -13.02% for the first, -6.376% for the second.

First: CC(C)CNC(=O)CSc1nnc(OC(C)C)s1
Second: CC(C)CNC(=O)COc1cccc[n+]1[O-]
The “Percent Effect” value of the first is higher: 1.156% for the first, -1.693% for the second.

First: CN(CC(=O)NC(c1ccc(F)cc1)C(F)(F)F)S(C)(=O)=O (stereo unspecified)
Second: CC(C(=O)N(Cc1ccc(F)cc1)CC(F)(F)F)S(C)(=O)=O (stereo unspecified)
The “Percent Effect” value of the first is lower: -15.92% for the first, 19.96% for the second.

Compared with `CCN1CCN(CC(O)c2ccc(Br)cc2)CC1` (stereo unspecified), `CS(=O)(=O)N1CC[C@@H]2[C@@H]1CCN2Cc1ccc2c(c1)OCO2.O=C(O)C(F)(F)F` is lower in “Percent Effect” value: 16.45% for the first, -17.32% for the second.
